# Assay results from PubChem BioAssay (NCI).
# Values joined by “and” are separate entries in the source; they are usually repeats but may differ in a detail not shown here. Equal entries are not always repeated. About 83,000 compounds went through this panel and 20% of them were active in at least one assay; those are over-represented in the sample as a whole.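 Assay: single dose, 48 h. Readout: percent growth (0 = no net growth; negative = cell death). Active: <10.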 Unmarked numbers belong to inactive results. Active and inactive are the calls of the source.
# System: MDA-MB-468 breast
# Test: NCI-60 one-dose screen, 48 h (100 = growth as untreated, 0 = no growth, -100 = all killed)
# Conditions: 10 µM unless noted
row,Structure (SMILES),growth
1,Oc1cccc2ccc(N/N=C/c3cc(CN4CCCCC4)c(O)c4ncccc34)nc12,-26.3% (active)
2,O=C(Nc1cccc(Cl)c1)c1cc2ccccc2cc1O,55.4% and 17.8%
3,Cc1ccc2c(c1)C(=O)c1c-2c(OCCCN(C)C)nc2ccccc12,28.9%
4,CN(C)CCOC(=O)Nc1ccc(Cc2ccc(NC(=O)OCCN(C)C)cc2)cc1,40.4% [100 µM]
5,O=C1/C(=C/c2ccc(O)c(O)c2)COc2ccc(-c3ccccc3)cc21,6.16% (active)
6,CC12CCC3C4(C)COC(c5ccco5)OC4CCC3(C)C1CC(C1=CCOC1=O)O2 (stereo not given),91.8%
7,Cc1ccc2c(c1)c(Sc1ccc(C(=O)NO)cc1)c1n2CN(C)CC1,-19.3% (active)
8,CC(C)c1ccc(S(=O)(=O)NC(=O)NC2CCCC2)cc1,96.2%
9,CC12OC(CC(O)C1O)n1c3ccccc3c3c4c(c5c6ccccc6n2c5c31)C(=O)N(CCN1CCCC1)C4=O (stereo not given),3.48% (active)
10,Cc1noc(C)c1CSc1ccccc1C(=O)N1CCN(c2cccc(C(F)(F)F)c2)CC1,38.1%
11,COc1ccc(C(=O)C(C)C)c2ccccc12,102%
12,OB(O)c1ccccc1,110%
13,COC(=O)c1cc([N+](=O)[O-])cc([N+](=O)[O-])c1Cl,-7.42% (active)
14,CCN(CC)CCCCCCCNc1cc(OC)cc2c(C)ccnc12,40.5%
15,COc1ccc(C2Nc3nc(OC)n(C)c(=O)c3N=C3c4ccccc4C(=O)C32)cc1 (stereo not given),104%
